Experimental findings from ChEMBL document CHEMBL1157539, “Thousands of chemical starting points for antimalarial lead identification” (Nature, 2010) are described below.

Structures are written as SMILES.

Usually Inhibition stands for the change of the read-out against control, counted positive when it falls. A higher Inhibition goes with a response far below the control.

Common to all, as to assay type: functional
In assay [1] the test system is Plasmodium falciparum. The assay can be described thus: GSK_TCMDC: Inhibition of Plasmodium falciparum 3D7 in whole red blood cells, using parasite LDH activity as an index of growth. Test compounds present at 2uM.
The subject of assay [2] is Plasmodium falciparum. The assay can be described thus: GSK_TCMDC: Inhibition of Plasmodium falciparum Dd2 in whole red blood cells, using parasite LDH activity as an index of growth. Test compounds present at 2uM.
A further assay relates to HepG2. As to the kind of experiment: GSK_TCMDC: Percent inhibition of human HepG2 cell line. Test compounds present at 10uM.

As for `CN(C)CC(O)C(c1ccccc1)c1ccc(Cl)cc1.O=C(O)CCC(=O)O` (stereo not given), the Inhibition in the assay with Plasmodium falciparum [1] is 99%; with Plasmodium falciparum [2], 4%; with HepG2 it was 4%.

Regarding `CCN1CCN(c2cc(C)c3cc(NC(=O)C=Cc4cccc(OC)c4OC)ccc3n2)CC1`, the Inhibition in the assay with Plasmodium falciparum [1] is 99%; with Plasmodium falciparum [2], 38%; in the assay with HepG2, 18%.

In the case of `Fc1ccc2[nH]c(-c3ccc(-c4ccc(CN5CCN(c6ccncc6)CC5)cc4)cc3)nc2c1.O=C(O)C(F)(F)F`, the Inhibition with Plasmodium falciparum [1] came to 100%; in the assay on Plasmodium falciparum [2], 100%; in the assay on HepG2, 37%.

With `COc1ccc(C2CC(c3cccs3)=NN2C(=O)CNc2ccccc2F)cc1OC` (stereo not given), the Inhibition with Plasmodium falciparum [1] turned out to be 87%; in the assay on Plasmodium falciparum [2] it was 45%; in the assay with HepG2, 11%.

For the molecule `Cc1nc(N)nc(N)c1Oc1cccc(Cl)c1.O=S(=O)(O)O`, the Inhibition in the assay on Plasmodium falciparum [1] is on record as 94%; with Plasmodium falciparum [2] it was 0%; in the assay on HepG2, 49%.

In the case of `COc1ccc(Nc2nccc(NCCNC(=O)Nc3cc(C)ccc3C)n2)cc1`, the figures for the Inhibition in the assay with Plasmodium falciparum [1], in the assay on Plasmodium falciparum [2] and in the assay with HepG2 were 85%, 0% and 10%, respectively.

Consider `CN(C)C(=O)CCCn1c(CNCCCNc2cc(=O)c3ccccc3[nH]2)cc2c(Cl)cc(Cl)cc21.Cl`, for which the Inhibition is 89% in the assay on Plasmodium falciparum [1], 0% in the assay on Plasmodium falciparum [2] and 1% with HepG2.

Consider `Cc1cc(Nc2ncc3c(n2)N(C2CCC2)CC3)ccc1N1CCN(C)CC1.Cl`, for which the Inhibition is given as 100% in the assay on Plasmodium falciparum [1], 100% in the assay on Plasmodium falciparum [2] and 27% in the assay on HepG2.

On to `CCCCCCN1CCN(Cc2cccc(NC(=O)c3cccc(OCC)c3)c2)CC1.O=C(O)C(F)(F)F`, for which the Inhibition in the assay on Plasmodium falciparum [1] is recorded as 85%; in the assay on Plasmodium falciparum [2] it was 48%; in the assay on HepG2, 65%.

On to `N#CC(CC(=O)c1ccc(Cl)cc1)c1cccc(F)c1` (stereo not given), for which the Inhibition is on record as 97% in the assay with Plasmodium falciparum [1], 4% in the assay on Plasmodium falciparum [2] and 5% in the assay on HepG2.

Turning to `Cc1cc(S(=O)(=O)N2CCCCC(c3ccc(C(F)(F)F)cc3)=N2)c(Cl)cc1Cl`, the Inhibition in the assay with Plasmodium falciparum [1] came to 97%; in the assay with Plasmodium falciparum [2], 97%; with HepG2 it was 17%.

Consider `COc1ccc2ncc(F)c([C@H](O)CN3CCC(NCc4ccc5c(c4)NC(=O)CO5)CC3)c2c1.Cl`, for which the Inhibition is reported as 100% in the assay with Plasmodium falciparum [1], 100% in the assay with Plasmodium falciparum [2] and 16% with HepG2.

As for `Cl.N#Cc1ccc2c(c1)CCN(CCC1CCC(NC(=O)c3cc4ccc(Br)cc4[nH]3)CC1)C2` (stereo not given), the values for the Inhibition in the assay with Plasmodium falciparum [1], with Plasmodium falciparum [2] and in the assay with HepG2 were 100%, 17% and 12%, respectively.

For the molecule `N#Cc1c(N2CCCCCC2)nc(N)c2c(N)nc3c(c12)CC(=O)N3c1ccc(F)cc1`, the figures for the Inhibition in the assay with Plasmodium falciparum [1], in the assay with Plasmodium falciparum [2] and with HepG2 were 97%, 91% and 0%, respectively.

Turning to `Cc1nc(N)nc(N)c1OCc1cccc2ccccc12.Cl`, the Inhibition was found to be 96% with Plasmodium falciparum [1], 11% in the assay with Plasmodium falciparum [2] and 63% with HepG2.

For the molecule `Cc1ccccc1CNc1noc(-c2c(F)cccc2Cl)n1`, the Inhibition is reported as 97% in the assay with Plasmodium falciparum [1], 90% in the assay on Plasmodium falciparum [2] and 14% in the assay on HepG2.

As to `CCCCCCN1CCC(CNCc2cccc(Cl)c2)CC1.O=C(O)C(F)(F)F`, the Inhibition in the assay on Plasmodium falciparum [1] is 85%; in the assay on Plasmodium falciparum [2], 13%; with HepG2, 8%.

Consider `CN1CCN(Cc2cc(NC(=O)c3ccc(-c4ccc(Cl)cc4Cl)cc3)ccc2-c2ccccc2)CC1`, for which the Inhibition in the assay with Plasmodium falciparum [1] is on record as 95%; in the assay on Plasmodium falciparum [2] it was 21%; in the assay with HepG2, 52%.

For `O=C(Nc1ccc(Cl)c(C(F)(F)F)c1)c1ccc(Cl)c([N+](=O)[O-])c1`, the results for the Inhibition with Plasmodium falciparum [1], in the assay on Plasmodium falciparum [2] and with HepG2 were 87%, 18% and 20%, respectively.

For the molecule `O=C(NCCN1CCCC1)c1cccc(-c2ccc(-c3nc4ccccc4[nH]3)cc2)c1`, the Inhibition is 100% in the assay on Plasmodium falciparum [1], 36% in the assay with Plasmodium falciparum [2] and 20% in the assay with HepG2.

In the case of `COc1ccccc1CNC(=O)c1cc(OC)c(OC)cc1NC(=O)c1cccs1`, the Inhibition in the assay with Plasmodium falciparum [1] was found to be 88%; in the assay on Plasmodium falciparum [2], 71%; with HepG2, 12%.

On to `COc1ccc2nccc(N/N=C/c3cccc([N+](=O)[O-])c3)c2c1`, for which the Inhibition is listed as 100% in the assay on Plasmodium falciparum [1], 98% in the assay on Plasmodium falciparum [2] and 4% in the assay with HepG2.

In the case of `CN(C)c1ccc(-c2ccc(C(=O)NC3CCN(Cc4cccc(C(F)(F)F)c4)CC3)s2)cc1.O=C(O)C(F)(F)F`, the Inhibition in the assay on Plasmodium falciparum [1] was 96%; with Plasmodium falciparum [2] it was 77%; with HepG2, 35%.

On to `O=C(Nc1cccc(-c2ccc(-c3nc4cc(F)ccc4[nH]3)cc2)c1)Nc1ccc(Cl)c(Cl)c1`, for which the values for the Inhibition in the assay with Plasmodium falciparum [1], in the assay with Plasmodium falciparum [2] and with HepG2 were 100%, 49% and 79%, respectively.

Take `CCN(CC)/C(=N/C(=N)NCc1ccc(Cl)cc1Cl)NCCCCCCN/C(=N\C(=N)NCc1ccc(Cl)cc1Cl)N(CC)CC`: the Inhibition in the assay with Plasmodium falciparum [1] was 100%; in the assay on Plasmodium falciparum [2], 99%; in the assay on HepG2, 16%.

`Cc1cc(-c2ccc3c(c2)CCN(CCC2CCC(NC(=O)/C=C/c4cccc(Cl)c4)CC2)CC3)on1.Cl` (stereo not given): the Inhibition in the assay on Plasmodium falciparum [1] is on record as 100%; in the assay with Plasmodium falciparum [2], 49%; with HepG2, 16%.

On to `O=C(Nc1ccc(Cn2ncc(N3CCCNCC3)c(Cl)c2=O)cc1)Nc1ccc(-c2ccccc2)cc1.O=C(O)C(F)(F)F`, for which the Inhibition is listed as 93% in the assay with Plasmodium falciparum [1], 51% in the assay on Plasmodium falciparum [2] and 10% in the assay with HepG2.

On to `CCN(CC)CCN(Cc1ccc(-c2ccc(C(F)(F)F)cc2)cc1)C(=O)Cn1c(CCc2ccc(F)cc2)nc(=O)c2ccccc21.O=C(O)C(O)C(O)C(=O)O`, for which the Inhibition is 97% with Plasmodium falciparum [1], 58% in the assay with Plasmodium falciparum [2] and 42% in the assay with HepG2.

As to `Cl.OC(c1cc(C(F)(F)F)nc2c(F)cccc12)C1CCCCN1` (stereo not given), the Inhibition in the assay with Plasmodium falciparum [1] came out at 98%; with Plasmodium falciparum [2] it was 74%; in the assay with HepG2, 0%.

For the molecule `Cc1ccc2[nH]c(C)cc(=NN=Cc3cccc(F)c3)c2c1`, the Inhibition in the assay with Plasmodium falciparum [1] is on record as 99%; in the assay with Plasmodium falciparum [2], 99%; with HepG2, 6%.
